# Records with an inconclusive call do not appear. Activity calls are given as the source filed them. How the source made its calls, unless noted: active means hit-call score of the fitted dose curve at least 0.9, where 1 is the maximum; inactive means score below 0.9.
# Key:
# [1] = target: Nucleoli Translocation, AR (gene 367) (UniProt P10275); test: UPITT_HCI_U2OS_AR_TIF2_Nucleoli_Antagonist: University of Pittsburgh U2OS Androgen Receptor-Transcriptional Intermediary Factor 2 (AR-TIF2) Antagonism High Content Imaging Assay for Nucleoli Translocation (AID 2283997; active means hit-call score of the fitted dose curve at least 0.9, where 1 is the maximum)
# Summary of the method: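 Antagonism is read as loss of nucleolar AR-RFP signal relative to DHT, imaged in U2OS cells also carrying GFP-TIF2. Compounds screened at 20 uM final, 0.2% DMSO; primary actives retested in triplicate.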
# [2] = target: Ratio of Nucleoli Translocation and Cytoplasm, AR (gene 367) (UniProt P10275); test: UPITT_HCI_U2OS_AR_TIF2_Nucleoli_Cytoplasm_Ratio_Antagonist: University of Pittsburgh U2OS Androgen Receptor-Transcriptional Intermediary Factor 2 (AR-TIF2) Antagonism High Content Imaging Assay for Ratio of Nucleoli Translocation and Cytoplasm (AID 2283999; active means hit-call score of the fitted dose curve at least 0.9, where 1 is the maximum;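 further: antagonists lower the DHT-driven ratio of nucleolar to cytoplasmic red signal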)
# Summary of the method: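 This antagonist-mode endpoint tracks AR-RFP localisation, the nucleolus-to-cytoplasm intensity ratio, in TIF2-GFP-coexpressing U2OS cells. DMSO stays at or below 0.5%; testing spans 20 uM single-dose and 0.195–50 uM series, with DHT setting the activity baseline.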
# [3] = target: Ratio of Nucleoli Translocation and Cytoplasm, AR (gene 367) (UniProt P10275); test: UPITT_HCI_U2OS_AR_TIF2_Nucleoli_Cytoplasm_Ratio_Agonist: University of Pittsburgh U2OS Androgen Receptor-Transcriptional Intermediary Factor 2 (AR-TIF2) Agonism High Content Imaging Assay for Ratio of Nucleoli Translocation and Cytoplasm (AID 2284000; active means hit-call score of the fitted dose curve at least 0.9, where 1 is the maximum;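 further: hits raise the red nucleolar to cytoplasm ratio above vehicle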)
# Summary of the method: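 Compounds tested at 20 uM final in primary screen (0.2% DMSO) and 0.195-50 uM final in dose-response (0.5% DMSO). Imaging of human U2OS cells bearing RFP-AR and GFP-TIF2; endpoint is nucleoli/cytoplasm red signal ratio, positive direction relative to DMSO.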
# [4] = CCTE_Shafer_MEA_acute_spike_number: CCTE's Neural Acute Assay for Total Number of Spikes, Shafer Lab (AID 2284008)
# Summary of the method: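 Using an adaptive detector set to 8x rms noise, spikes were counted in 40-min windows before and after compound addition (0.03-40 uM) to rat cortical networks at 37 C; the well-level change from baseline was analysed relative to DMSO.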
# [5] = CCTE_Shafer_MEA_acute_firing_rate_mean: CCTE's Neural Acute Assay for Mean Firing Rate, Shafer Lab (AID 2284009);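 further: analyzed for loss of signal so actives lower firing rate relative to DMSO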
# Summary of the method: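 Primary rat cortical neurons on 16-electrode MEA wells were exposed on DIV 13 or 15 to compound (0.03-40 uM). Spike counts per recording time, averaged over electrodes, were compared between 40-min baseline and 40-min post-exposure recordings as percent change.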
# [6] = CCTE_Shafer_MEA_acute_burst_number: CCTE's Neural Acute Assay for Single-Electrode Bursts, Shafer Lab (AID 2284013)
# Summary of the method: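 Primary rat cortical neurons on 16-electrode MEA wells, DIV 13 or 15, exposed to compound (0.03-40 uM; ≥3 wells); 40-min recordings at 37 C before and after treatment. Burst count expressed as percent change from baseline, DMSO as negative control.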
# [7] = CCTE_Shafer_MEA_acute_burst_duration_mean: CCTE's Neural Acute Assay for Mean Burst Duration, Shafer Lab (AID 2284014);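 further: hits are decreases in mean burst duration relative to DMSO controls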
# Summary of the method: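 Mean burst duration was compared between a 40 min baseline and a 40 min recording in the presence of compound (0.03-40 uM, 37 C), giving percent change per well. Cultures were rat cortical neurons at DIV 13 or 15; wells needed ≥10 active electrodes.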
# [8] = CCTE_Shafer_MEA_acute_per_burst_spike_number_mean: CCTE's Neural Acute Assay for Average Number of Spikes Per Burst, Shafer Lab (AID 2284015);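 further: hits are decreases in mean spikes per burst versus baseline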
# Summary of the method: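 Rat primary cortical neurons on 48-well MEAs (DIV 13 or 15) were treated with 0.03-40 uM compound at 37 C. Mean spikes per burst over 40 min were recorded before and after exposure and expressed as percent change from baseline, relative to DMSO.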
# [9] = CCTE_Shafer_MEA_acute_interburst_interval_mean: CCTE's Neural Acute Assay for Mean Interburst Interval, Shafer Lab (AID 2284016);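 further: percent change of mean interburst interval versus each well's own pre-dose baseline; curves fitted for decrease in interburst interval relative to DMSO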
# Summary of the method: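 Rat primary cortical neurons on 48-well MEAs at DIV 13 or 15 were exposed acutely to 0.03-40 uM. Spikes detected at 8x rms noise, 37 C. Mean interburst interval from 40 min recordings expressed as percent change from 40 min pre-treatment baseline.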
# [10] = CCTE_Shafer_MEA_acute_burst_percentage_mean: CCTE's Neural Acute Assay for Percentage of Spikes in a Burst, Shafer Lab (AID 2284017)
# Summary of the method: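 Primary rat cortical neurons on 48-well MEA plates, treated on DIV 13 or 15 at 0.03-40 uM. Spikes detected at 8x rms noise at 37C; percent change from 40-min baseline to 40-min post-dose recording, fitted versus DMSO.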
# [11] = CCTE_Shafer_MEA_acute_burst_percentage_std: CCTE's Neural Acute Assay for Standard Deviation of Burst Percentage, Shafer Lab (AID 2284018);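 further: fitted in the negative direction so actives lower burst percentage SD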
# Summary of the method: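 Value is percent change from baseline in the across-electrode SD of spikes-in-bursts percentage, wells with >/= 10 active electrodes. Acute 40-min exposure to 0.03-40 uM on DIV 13 or 15 rat cortical cultures, recorded at 37 C after 40-min baseline.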
# [12] = target: Retinoic acid receptor RXR-alpha (Homo sapiens) (UniProt P19793); test: TOX21_TR_RXR_BLA_Agonist_Followup_ratio: Tox21 Thyroid Hormone Receptor beta Retinoid X Receptor alpha (RXRa) Agonism Beta-lactamase (BLA) Follow-Up Assay, Ratio (AID 2283968; active means hit-call score of the fitted dose curve at least 0.9, where 1 is the maximum)
# Summary of the method: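 Agonism is scored as an increase in the 460:530 nm beta-lactamase substrate ratio over DMSO in RXRa-UAS-bla HEK293T cells exposed for 16 h to 11 compound concentrations.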
# [13] = TOX21_TR_RXR_BLA_Agonist_Followup_viability: Viability Assessment in the Tox21 Thyroid Hormone Receptor beta Retinoid X Receptor alpha (RXRa) Agonism Beta-lactamase (BLA) Follow-Up Assay (AID 2283970; active means hit-call score of the fitted dose curve at least 0.9, where 1 is the maximum)
# Summary of the method: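 Luminescent ATP read (CellTiter-Glo) after 16h exposure of RXRa-UAS-bla HEK293T cells at 37C/5% CO2. Activity normalized to DMSO; signal loss scored as reduced viability.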
# [14] = CCTE_Harrill_HTTr_Viability_MCF7: CCTE's 6-hour Cell Viability Assessment for the High-Throughput Transcriptomics (HTTr) Platform, in MCF-7 cells cultured in DMEM + 10% fetal bovine serum, Harrill Lab (AID 2284010)
# Summary of the method: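 Eight-point concentration series, six-hour exposure. Propidium iodide exclusion imaged to assess membrane integrity as a cytotoxicity readout; bidirectional fitting was done with DMSO as negative control and activity baseline.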
# [15] = CCTE_Harrill_HTTr_Apoptosis_MCF7: CCTE's 6-hour Apoptosis Assessment for the High-Throughput Transcriptomics (HTTr) Platform, in MCF-7 cells cultured in DMEM + 10% fetal bovine serum, Harrill Lab (AID 2284011)
# Summary of the method: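 Apoptosis in MCF-7 cells grown in DMEM with 10% fetal bovine serum was scored after a six hour exposure by high content imaging of caspase-3/7 activation (CellEvent Caspase 3/7 Green), with DMSO serving as negative control and baseline.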
# [16] = CCTE_Harrill_HTTr_CellCount_MCF7: CCTE's Cell Proliferation Assessment for the High-Throughput Transcriptomics (HTTr) Platform, Harrill Lab (AID 2284012; active means hit-call score of the fitted dose curve at least 0.9, where 1 is the maximum;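 further: count of Hoechst-stained nuclei per well by high-content imaging in MCF-7 cells; cells exposed to compound for six hours; intended direction is loss of nuclei count meaning fewer cells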)
# Summary of the method: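 For this full-screen endpoint, MCF-7 cultures received eight compound dilutions for six hours. Well nuclei counts from Hoechst imaging were analyzed relative to DMSO.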
# [17] = target: Nucleoli Translocation, AR (gene 367) (UniProt P10275); test: UPITT_HCI_U2OS_AR_TIF2_Nucleoli_Agonist: University of Pittsburgh U2OS Androgen Receptor-Transcriptional Intermediary Factor 2 (AR-TIF2) Agonism High Content Imaging Assay for Nucleoli Translocation (AID 2283998; active means hit-call score of the fitted dose curve at least 0.9, where 1 is the maximum)
# Summary of the method: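 High-content images quantify nucleolar accumulation of RFP-fused AR in cells also expressing GFP-TIF2; the endpoint is fitted as signal gain versus DMSO controls across final concentrations of 0.195 to 50 uM.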
# [18] = system: DIO1 (gene 1733); test: CCTE_GLTED_hDIO1: CCTE's human Deiodinase 1 (DIO1) Inhibition Assay, Great Lakes Toxicology and Ecology Division (GLTED) Lab (AID 2283987; active means hit-call score of the fitted dose curve at least 0.9, where 1 is the maximum;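 further: isolated human DIO1 enzyme in a cell-free setup rather than cells; enzyme activity read as free iodide liberated from substrate via Sandell-Kolthoff colorimetry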)
# Summary of the method: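 Chemicals are tested on human DIO1 without cells for 3 h. Uninhibited enzyme frees iodide, which speeds cerium(IV) reduction by arsenic and is read by spectrophotometry.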
# [19] = target: Retinoic acid receptor RXR-alpha (Homo sapiens) (UniProt P19793); test: TOX21_TR_RXR_BLA_Antagonist_Followup_ratio: Tox21 Thyroid Hormone Receptor beta Retinoid X Receptor alpha (RXRa) Antagonism Beta-lactamase (BLA) Follow-Up Assay, Ratio (AID 2283972; active means hit-call score of the fitted dose curve at least 0.9, where 1 is the maximum)
# Summary of the method: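 Compounds were tested in triplicate at 11 concentrations on RXRa-bla HEK293T cells for 16 h. Substrate cleavage ratio, normalized to DMSO, gave the endpoint.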
# [20] = TOX21_TR_RXR_BLA_Antagonist_Followup_viability: Viability Assessment in the Tox21 Thyroid Hormone Receptor beta Retinoid X Receptor alpha (RXRa) Antagonism Beta-lactamase (BLA) Follow-Up Assay (AID 2283979; active means hit-call score of the fitted dose curve at least 0.9, where 1 is the maximum)
# Summary of the method: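 Follow-up compounds (11 concentrations, triplicate) were incubated 16 h at 37C/5% CO2 with HEK293T RXRa-bla cells seeded at 2,500/well in charcoal-stripped-serum medium. ATP content by CellTiter-Glo luminescence gave viability; curves fitted in both directions against DMSO.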
# Nucleoli Translocation, AR (gene 367), sequence (P10275 whole entry, looked up, the tested form may be a part): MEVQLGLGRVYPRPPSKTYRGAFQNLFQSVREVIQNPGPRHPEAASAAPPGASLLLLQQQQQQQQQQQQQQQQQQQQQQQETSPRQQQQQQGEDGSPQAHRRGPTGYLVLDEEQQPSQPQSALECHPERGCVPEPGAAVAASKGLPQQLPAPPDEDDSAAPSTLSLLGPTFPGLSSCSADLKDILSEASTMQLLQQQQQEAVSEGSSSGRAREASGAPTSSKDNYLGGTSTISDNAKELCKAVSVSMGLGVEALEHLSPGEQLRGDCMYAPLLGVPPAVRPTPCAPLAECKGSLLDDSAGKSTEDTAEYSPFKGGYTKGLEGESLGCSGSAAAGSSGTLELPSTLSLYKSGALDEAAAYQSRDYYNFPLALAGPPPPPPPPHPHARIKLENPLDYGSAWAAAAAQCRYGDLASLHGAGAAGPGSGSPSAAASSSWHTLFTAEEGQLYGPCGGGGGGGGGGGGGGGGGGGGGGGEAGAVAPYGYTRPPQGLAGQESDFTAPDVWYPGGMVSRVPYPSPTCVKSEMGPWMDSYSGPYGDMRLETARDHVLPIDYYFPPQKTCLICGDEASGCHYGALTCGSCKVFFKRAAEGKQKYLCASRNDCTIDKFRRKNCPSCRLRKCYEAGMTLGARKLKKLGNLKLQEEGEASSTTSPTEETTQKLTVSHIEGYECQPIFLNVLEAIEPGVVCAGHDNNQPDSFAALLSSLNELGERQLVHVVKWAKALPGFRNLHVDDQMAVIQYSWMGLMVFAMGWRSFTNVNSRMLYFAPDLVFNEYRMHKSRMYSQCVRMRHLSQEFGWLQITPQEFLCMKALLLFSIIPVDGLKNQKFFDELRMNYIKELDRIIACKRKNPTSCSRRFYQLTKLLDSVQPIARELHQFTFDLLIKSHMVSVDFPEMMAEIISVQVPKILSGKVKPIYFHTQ
# Ratio of Nucleoli Translocation and Cytoplasm, AR (gene 367), sequence (P10275 whole entry, looked up): as the sequence (P10275 whole entry, looked up, the tested form may be a part) above
# Retinoic acid receptor RXR-alpha (Homo sapiens), sequence (P19793 whole entry, looked up): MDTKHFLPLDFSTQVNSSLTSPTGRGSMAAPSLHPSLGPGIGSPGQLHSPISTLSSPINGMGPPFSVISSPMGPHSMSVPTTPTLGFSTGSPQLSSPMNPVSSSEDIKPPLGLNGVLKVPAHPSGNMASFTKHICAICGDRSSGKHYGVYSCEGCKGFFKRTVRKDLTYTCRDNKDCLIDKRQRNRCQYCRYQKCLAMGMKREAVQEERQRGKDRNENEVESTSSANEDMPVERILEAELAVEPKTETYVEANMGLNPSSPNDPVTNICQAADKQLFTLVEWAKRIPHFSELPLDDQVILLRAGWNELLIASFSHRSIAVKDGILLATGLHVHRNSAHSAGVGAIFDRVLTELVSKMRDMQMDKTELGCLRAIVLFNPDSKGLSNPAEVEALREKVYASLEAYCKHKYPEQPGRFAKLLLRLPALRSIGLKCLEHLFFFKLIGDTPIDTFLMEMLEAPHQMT
compound,measurement,setting,value
CC(C)c1ccc2cc(C(C)C)ccc2c1,outcome,[1],inactive
same,outcome,[2],inactive
same,outcome,[3],inactive
C=C[Si](OC(C)=O)(OC(C)=O)OC(C)=O,outcome,[4],inactive
same,outcome,[5],inactive
same,outcome,[6],inactive
same,outcome,[7],inactive
same,outcome,[8],inactive
same,outcome,[9],inactive
same,outcome,[10],inactive
same,outcome,[11],inactive
C[Si](C)O[Si](C)(C)O[Si](C)(C)O[Si](C)C,outcome,[12],inactive
same,outcome,[13],inactive
CCCCCCC(O)CO (stereo not given),outcome,[12],inactive
same,outcome,[13],inactive
same,outcome,[14],inactive
same,outcome,[15],inactive
same,outcome,[16],inactive
CC(C)=CCC[C@H](C)CCO,outcome,[1],inactive
same,outcome,[17],inactive
same,outcome,[2],inactive
same,outcome,[3],inactive
CC/C=C\C/C=C\C/C=C\CCCCCCCC(=O)O,AC50,[18],20.6 µM (active)
same,outcome,[14],inactive
same,outcome,[15],inactive
same,outcome,[16],inactive
CCCCCCCC[N+](C)(CCCCCCCC)CCCCCCCC,AC50,[18],70.8 µM (active)
CCCCC(CC)COC(=O)c1ccccc1O (stereo not given),outcome,[4],inactive
same,outcome,[5],inactive
same,outcome,[14],inactive
same,outcome,[15],inactive
same,outcome,[16],inactive
same,outcome,[6],inactive
same,outcome,[7],inactive
same,outcome,[8],inactive
same,AC50,[9],7.5 µM (active)
same,outcome,[10],inactive
same,outcome,[11],inactive
O=S(=O)(O)c1ccccc1C=Cc1ccc(-c2ccc(C=Cc3ccccc3S(=O)(=O)O)cc2)cc1,AC50,[18],100 µM (active)
O=C1CCCN1CCO,outcome,[4],inactive
same,outcome,[5],inactive
same,outcome,[6],inactive
same,outcome,[7],inactive
same,outcome,[8],inactive
same,outcome,[9],inactive
same,outcome,[10],inactive
same,outcome,[11],inactive
CO[Si](OC)(OC)c1ccccc1,outcome,[4],inactive
same,outcome,[5],inactive
same,outcome,[6],inactive
same,outcome,[7],inactive
same,outcome,[8],inactive
same,outcome,[9],inactive
same,outcome,[10],inactive
same,outcome,[11],inactive
CCOC(=O)c1ccccc1C(=C1C=C(Br)C(=O)C(Br)=C1)c1cc(Br)c(O)c(Br)c1,outcome,[4],inactive
same,outcome,[5],inactive
same,outcome,[14],inactive
same,outcome,[15],inactive
same,outcome,[6],inactive
same,outcome,[7],inactive
same,outcome,[8],inactive
same,outcome,[9],inactive
same,outcome,[10],inactive
same,outcome,[11],inactive
COc1ccc(C(Cl)=C(c2ccc(OC)cc2)c2ccc(OC)cc2)cc1,outcome,[19],inactive
same,outcome,[20],inactive
same,outcome,[14],inactive
same,outcome,[15],inactive
CC(C)c1ccc2c(C(C)C)cc(C(C)C)c(S(=O)(=O)O)c2c1,outcome,[1],inactive
same,outcome,[3],inactive
CCCCCCCC/C=C\CCCCCCCC(=O)O,AC50,[18],74 µM (active)
same,outcome,[14],inactive
same,outcome,[15],inactive
same,outcome,[16],inactive

# Source: PubChem BioAssay (EPA / NIEHS)
